# Measured values as given in PubChem BioAssay (NCI).
# This is part of a sample that, as a whole, favours compounds with a hit. Of some 83,000 tested, about 20% had one in any assay.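 A percent growth of 40 corresponds to 60% growth inhibition; 0 means no net growth; -100 means all cells died. Active threshold: below 10.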 Unmarked numbers belong to inactive results. Activity calls are given as the source filed them.
# Key:
# Experiment in all cases: NCI-60 one-dose screen, 48 h (100 = growth as untreated, 0 = no growth, -100 = all killed)
# Conditions in all cases: 10 µM
# HT29 colon = system: HT29 colon
# SNB-75 CNS = system: SNB-75 CNS
# SNB-19 CNS = system: SNB-19 CNS
# U251 CNS = system: U251 CNS
# PC-3 prostate = system: PC-3 prostate
# SK-MEL-5 melanoma = system: SK-MEL-5 melanoma
# UACC-62 melanoma = system: UACC-62 melanoma
# LOX IMVI melanoma = system: LOX IMVI melanoma
# SK-MEL-28 melanoma = system: SK-MEL-28 melanoma
# SK-MEL-2 melanoma = system: SK-MEL-2 melanoma
# SN12C renal = system: SN12C renal
# UO-31 renal = system: UO-31 renal
# TK-10 renal = system: TK-10 renal
# ACHN renal = system: ACHN renal
# CAKI-1 renal = system: CAKI-1 renal
# A498 renal = system: A498 renal
# CCRF-CEM leukemia = system: CCRF-CEM leukemia
# MOLT-4 leukemia = system: MOLT-4 leukemia
# SR leukemia = system: SR leukemia
SMILES,growth (HT29 colon),growth (SNB-75 CNS),growth (SNB-19 CNS),growth (U251 CNS),growth (PC-3 prostate),growth (SK-MEL-5 melanoma),growth (UACC-62 melanoma),growth (LOX IMVI melanoma),growth (SK-MEL-28 melanoma),growth (SK-MEL-2 melanoma),growth (SN12C renal),growth (UO-31 renal),growth (TK-10 renal),growth (ACHN renal),growth (CAKI-1 renal),growth (A498 renal),growth (CCRF-CEM leukemia),growth (MOLT-4 leukemia),growth (SR leukemia)
Cn1c(C(N)=O)cc2c1-c1nc(Nc3ccccc3)ncc1CCC2,70%,35.6%,58.4%,26.9%,59.5%,72.1%,37.1%,40.5%,68.7%,46%,28%,12.5%,23.7%,25.6%,23.5%,-43.8% (active),43.5%,42.3%,17.3%
CCC(=O)N1C/C(=C/c2ccc(OC)cc2)C(=O)/C(=C/c2ccc(OC)cc2)C1,-35.5% (active),52.9%,68.2%,4.41% (active),16.2%,15.7%,27.3%,-58.7% (active),19.2%,82.3%,27.4%,-7.25% (active),70.3%,28.4%,13.1%,83.5%,–,11%,-11% (active)
Clc1ccc(Nc2ccnc(NCCNc3ccnc4cc(Cl)ccc34)n2)cc1,-37.4% (active),4.36% (active),69.6%,-48% (active),14.7%,-100% (active),-79.5% (active),-79.5% (active),-100% (active),-76.1% (active),48%,-26.3% (active),-29.9% (active),-7.16% (active),-7.16% (active),17.9%,–,-28% (active),-22.3% (active)
CC(C)(Cl)CCC1=C(Cl)C(=O)c2ccccc2C1=O,115%,30.7%,89%,49.9%,32.8%,-34.8% (active),2.45% (active),20.6%,56.9%,79.1%,79.9%,36.5%,124%,26.3%,96%,27.4%,–,-16.2% (active),-25.3% (active)
Cc1cc(=O)n2nnc3c4ccccc4ccc3n12,85.4%,102%,94.9%,97%,62.5%,88.5%,79.9%,89.3%,98.2%,113%,37.2%,46.8%,74.1%,78.1%,67.8%,108%,23.4%,–,9.54% (active)
